Laboratory results from the supplement of paper PMC9694430.

Experiments:
Test in all cases: thermal shift delta Tm vs DMSO control; higher = stronger stabilization (binding)
Details in all cases: 12.5 µM; protein concentration 2 µM
LOC_OS01G01410-cb001 = tested on: LOC_OS01G01410-cb001
In short: (§1)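 Purified, E. coli-expressed rice kinase domain constructs were tested by differential scanning fluorimetry in 96-well plates: 19.5 μl of 2 μM kinase in 100 mM potassium phosphate pH 7.5, 150 mM NaCl, 10% glycerol, 5 × SYPRO Orange, plus compound in DMSO. Fluorescence was read from 25°C to 95°C at 0.05°C/s. Melting temperatures came from Boltzmann fits, and the shift is the triplicate mean relative to protein with DMSO alone.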

LOC_OS01G02750-cb003 = tested on: LOC_OS01G02750-cb003
In short: as §1

LOC_OS01G10900-cb004 = tested on: LOC_OS01G10900-cb004
In short: as §1

LOC_OS01G13800-cb001 = tested on: LOC_OS01G13800-cb001
In short: as §1

LOC_OS01G14860-cb001 = tested on: LOC_OS01G14860-cb001
In short: as §1

LOC_OS01G21960-cb002 = tested on: LOC_OS01G21960-cb002
In short: as §1

LOC_OS01G39600-cb002 = tested on: LOC_OS01G39600-cb002
In short: as §1

LOC_OS01G48390-cb002 = tested on: LOC_OS01G48390-cb002
In short: as §1

LOC_OS01G51400-cb002 = tested on: LOC_OS01G51400-cb002
In short: as §1

LOC_OS01G52050-cb004 = tested on: T1, LOC_OS01G52050-cb004
T1 sequence (whole entry): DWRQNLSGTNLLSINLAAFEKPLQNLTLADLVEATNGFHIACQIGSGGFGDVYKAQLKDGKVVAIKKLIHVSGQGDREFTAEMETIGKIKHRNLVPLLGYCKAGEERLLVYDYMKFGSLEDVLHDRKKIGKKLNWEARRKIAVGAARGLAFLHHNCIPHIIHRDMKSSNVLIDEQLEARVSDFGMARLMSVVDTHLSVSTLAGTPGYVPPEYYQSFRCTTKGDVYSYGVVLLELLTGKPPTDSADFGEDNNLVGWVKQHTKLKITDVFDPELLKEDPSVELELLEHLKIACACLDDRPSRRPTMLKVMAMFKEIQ
In short: as §1

LOC_OS01G57100-cb003 = tested on: LOC_OS01G57100-cb003
In short: as §1

LOC_OS01G60330-cb001 = tested on: LOC_OS01G60330-cb001
In short: as §1

LOC_OS01G60700-cb002 = tested on: LOC_OS01G60700-cb002
In short: as §1

LOC_OS01G63280-cb003 = tested on: LOC_OS01G63280-cb003
In short: as §1

LOC_OS01G67340-cb003 = tested on: LOC_OS01G67340-cb003
In short: as §1

LOC_OS01G70970-cb002 = tested on: LOC_OS01G70970-cb002
In short: as §1

LOC_OS02G07810-cb001 = tested on: LOC_OS02G07810-cb001
In short: as §1

LOC_OS02G08530-cb003 = tested on: LOC_OS02G08530-cb003
In short: as §1

LOC_OS02G14120-cb001 = tested on: LOC_OS02G14120-cb001
In short: as §1

LOC_OS02G17970-cb001 = tested on: LOC_OS02G17970-cb001
In short: as §1

SMILES	thermal shift delta Tm (LOC_OS01G01410-cb001) [°C]	thermal shift delta Tm (LOC_OS01G02750-cb003) [°C]	thermal shift delta Tm (LOC_OS01G10900-cb004) [°C]	thermal shift delta Tm (LOC_OS01G13800-cb001) [°C]	thermal shift delta Tm (LOC_OS01G14860-cb001) [°C]	thermal shift delta Tm (LOC_OS01G21960-cb002) [°C]	thermal shift delta Tm (LOC_OS01G39600-cb002) [°C]	thermal shift delta Tm (LOC_OS01G48390-cb002) [°C]	thermal shift delta Tm (LOC_OS01G51400-cb002) [°C]	thermal shift delta Tm (LOC_OS01G52050-cb004) [°C]	thermal shift delta Tm (LOC_OS01G57100-cb003) [°C]	thermal shift delta Tm (LOC_OS01G60330-cb001) [°C]	thermal shift delta Tm (LOC_OS01G60700-cb002) [°C]	thermal shift delta Tm (LOC_OS01G63280-cb003) [°C]	thermal shift delta Tm (LOC_OS01G67340-cb003) [°C]	thermal shift delta Tm (LOC_OS01G70970-cb002) [°C]	thermal shift delta Tm (LOC_OS02G07810-cb001) [°C]	thermal shift delta Tm (LOC_OS02G08530-cb003) [°C]	thermal shift delta Tm (LOC_OS02G14120-cb001) [°C]	thermal shift delta Tm (LOC_OS02G17970-cb001) [°C]
CC(C)(C)S(=O)(=O)c1ccc2nccc(Nc3n[nH]c4ccc(F)cc34)c2c1	0.34	1.74	0.48	-0.44	0.3	0.28	1.01	1.31	0.33	0.16	0.91	0.99	0.81	-0.25	0.66	0.6	0.19	0.61	0.25	0.37
CC(C)N(CCC(=O)c1ccc2ccccc2c1)Cc1ccccc1	-0.06	-5.16	1.63	-1.25	-0.01	0.24	-2.79	0.53	-0.18	-7.43	1.6	-0.95	1.89	-2.65	-0.6	-5.39	0.33	-1.55	-2	5.17
CN1CC(O)C2=C/C(=N/NC(N)=O)C(=O)C=C21 (stereo not given) [Carbazochrome]	0.3	0.81	-0.04	-0.31	0.31	0.23	0.14	-0.01	0.5	-1.17	-0.08	0.07	0.11	-0.22	-0.39	0.31	-0.8	0.45	0.37	-0.48
CCS(=O)(=O)N1CCN(c2ccc(Nc3ncc(C(N)=O)c(NC4CC4)n3)cc2)CC1	5.29	1.8	1.08	0.55	3.61	2.53	4.63	1.17	1.11	5.37	0.76	9.63	1.4	1.68	3.04	7.22	0.35	3.19	5.36	1.18
Cn1cnc(N)c2ncnc1-2 [3-Methyladenine (3-MA)]	0.6	5.26	0.17	-0.02	-0.3	0.32	0.46	1.12	0.76	0.09	1.89	1.27	0.77	0.22	-0.29	0.22	0.96	1.08	0.61	0.34
COc1cc(Nc2c(C#N)cnc3cc(OCCCN4CCN(C)CC4)c(OC)cc23)c(Cl)cc1Cl [Bosutinib (SKI-606)]	0.89	0.44	-0.3	0.52	0.06	-0.08	-0.04	0.05	-0.09	0.17	0.91	1.47	0.95	-0.23	-0.85	0.24	0.38	0.38	0.1	-0.22
CCN1CCN(Cc2ccc(Nc3ncc(F)c(-c4cc(F)c5nc(C)n(C(C)C)c5c4)n3)nc2)CC1	1.5	2.83	4.97	-0.66	7.4	3.11	0.45	1.47	0.13	1.08	-0.28	0.1	0.59	0.27	0.39	-0.01	0.46	2.49	5.93	0.23
Cc1ccc(-n2nc(C(C)(C)C)cc2NC(=O)NCc2cc(F)ccc2Oc2ccc3c(cnn3CCO)c2)cc1 [Pexmetinib (ARRY-614)]	0.56	1.41	0.65	-0.01	0.85	1.27	0.75	1.8	0.36	1.87	1.23	2	0.83	6.58	0.87	0.6	0.69	0.78	4.57	1.52
COc1cc2ncnc(Nc3ccc(O)c(Br)c3)c2cc1OC	1.47	-0.02	0.65	-0.02	0.9	0.93	-1.06	3	0.29	1.31	0.74	0.32	1.72	0.92	0.7	0.81	0.81	1.8	7.45	1.06
CCN(C)S(=O)(=O)Nc1ccc(F)c(C(=O)c2c[nH]c3ncc(-c4cnc(C5CC5)nc4)cc23)c1F	1.92	0.92	1.18	0.03	2.04	0.51	3.55	1.01	0.11	0.72	1.23	1.8	0.8	7.4	0.55	0.37	0.74	0.59	-0.46	0.71
Cc1ccc(S(=O)(=O)/C=C/C#N)cc1	-0.23	-1.35	-0.53	-0.18	-0.19	0.75	-1.97	2.88	0.21	-1.44	3.66	-1.26	-1.01	-3.09	-0.5	-2.73	0.83	1.24	-1.26	0.99
CN(C[C@@H]1COCCO1)S(=O)(=O)Nc1ccc2ccc3ncc(-c4cnn(C)c4)cc3c(=O)c2c1	2.9	3.39	1.59	-0.75	0.52	1.85	2.41	0.37	0.29	10.3	2.19	0.33	1.15	1.83	0.51	9.99	1.23	1.58	8.53	0.59
